Screens deposited in PubChem BioAssay by National Center for Advancing Translational Sciences (NCATS).
GPT2 inh – blocks human glutamate pyruvate transaminase 2. Q8TD30. Recombinant GPT2, coupled pyruvate oxidase/HRP Amplex Red fluorescence. Potency, µM (top dose mostly 57.7 µM), hits mostly inhibitors. 100,000 tested, 0.25% active. AID 1671188; note: nearly all actives have a fitted effect of over 60% in size
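Inhibition is scored from Amplex Red fluorescence generated when pyruvate oxidase and HRP act on pyruvate released by GPT2. Reactions contain 10ng/uL enzyme, 250uM a-KG and 2mM L-alanine and run 30 min at room temperature.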
FLuc inh – blocks purified firefly luciferase enzyme activity. P08659. purified P. pyralis luciferase, luminescence, biochemical. Potency, µM (series often up to 115 µM), most hits filed as inhibitors. 76,000 tested, 2.5% active; note: nearly all actives have a fitted effect of over 65% in size
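Luminescence read by CCD imager after adding enzyme (10nM final) to wells holding compound, titrated in qHTS. Substrates 10uM each D-luciferin and ATP; buffer 50mM Tris acetate pH 7.5, 10mM Mg acetate, Tween-20, BSA.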
NIH3T3 tox – NIH 3T3 cell cytotoxicity. AID 1345082. Potency, µM (series often up to 96.7 µM), hits mostly inhibitors. NIH 3T3 viability, CellTiter-Glo ATP luminescence, 48-72 h. 94,000 tested, 4.3% active; note: nearly all actives have a fitted effect of over 55% in size
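Cytotoxicity is measured as loss of cellular ATP: NIH 3T3 cells (400/well) are exposed to compound for 48 or 72 hr at 37 °C, then CellTiter-Glo luminescence is imaged after 10 min at room temperature.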
NPR1 antag – blocks ANP-stimulated signaling of human Npr1 receptor; HEK293 hNpr1 GloSensor cGMP, ANP-stimulated luminescence; Potency, µM (titrated, usually from 46.3 µM), hits mostly inhibitors; 76,000 tested, 1.6% active; AID 1347048; calls by dose curve; note: nearly all actives have a fitted effect of over 60% in size
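Compound pre-incubated 30 min at room temperature on GloSensor-loaded HEK293 cells stably carrying hNpr1 and the pGS-40F cGMP biosensor. Stimulation uses hNppA at 0.1 nM final; luminescence is taken at baseline and 20 min post-agonist.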
HEK293 tox – HEK 293 cell cytotoxicity; HEK 293 viability, ATP luminescence (CellTiter-Glo), 48-72 h; Potency, µM (highest dose often 115 µM), most hits filed as inhibitors; 94,000 tested, 6.6% active; AID 1345083; note: nearly all actives have a fitted effect of over 60% in size
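HEK 293 cells seeded at 250 cells/well were exposed to compound for 48 or 72 hr at 37 degree Celsius. Viability taken as ATP content by CellTiter-Glo luminescence.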
A number is an active result. This is a sample that favours compounds with a hit; in the whole collection about 10% have one here. Unless noted, calls come from the whole dose curve; as a rule, active = well fitted curve in the direction sought with a large enough effect; inconclusive = small, poorly fitted or top-dose-only effect, or another doubt; inactive = no such curve, though single readings can be large; an effect the other way counts as inactive or inconclusive.

For c1ccc(-c2cnc(Nc3ccncc3)c3c2CCO3)cc1 the results were GPT2 inh inactive, FLuc inh 28.2µM, NIH3T3 tox 44.7µM, NPR1 antag 25.1µM and HEK293 tox 79.4µM.
`CC(C)c1nc(N2CCCC2)ncc1C(=O)O` gave GPT2 inh inactive, FLuc inh inactive, NIH3T3 tox inactive, NPR1 antag inactive and HEK293 tox inactive.
CC(=O)N1CCN(c2cc(-c3ccccc3)nc3c(C)noc23)CC1 was read as GPT2 inh inconclusive, FLuc inh inactive, NIH3T3 tox 89.1µM, NPR1 antag inactive and HEK293 tox inactive.
O=C(C1CCCN(Cc2cccc(-c3cccs3)c2)C1)N1CCCC1 (configuration not stated) was read as GPT2 inh inactive, NIH3T3 tox inconclusive and HEK293 tox 70.8µM.
For COCCNc1ncc(-c2ccsc2)c2c1OCC2 the results were GPT2 inh inactive, FLuc inh 22µM, NIH3T3 tox inconclusive, NPR1 antag inactive and HEK293 tox inconclusive.
Screening CCc1nc2c(c(-c3ccc(OC)cc3)n1)CCN(C(=O)c1ccccc1F)CC2 returned GPT2 inh inactive, NIH3T3 tox 40µM and HEK293 tox inactive.
`CNC(=O)C1CN(c2cccc(OC)c2)C(=O)N1` (configuration not stated) gave GPT2 inh inactive, FLuc inh inactive, NIH3T3 tox inactive, NPR1 antag inactive and HEK293 tox inactive.
Cc1ccc(-c2cc(-c3cccnc3)nc3c(C)noc23)c(C)c1 was read as GPT2 inh inconclusive, FLuc inh inconclusive, NIH3T3 tox inconclusive, NPR1 antag inactive and HEK293 tox 79.4µM.
Screening CC(C)(C)CN1CCCC12Cc1ccccc1CNC2=O (configuration not stated) returned GPT2 inh inactive, NIH3T3 tox inconclusive and HEK293 tox inconclusive.
`COc1cccc(-c2cn3cc(C(=O)N4CCCCC4)nc3s2)c1` gave GPT2 inh inactive, NIH3T3 tox 39.8µM and HEK293 tox inconclusive.
For Cc1ccc(NC(=O)N[C@H]2C[C@@H](c3nc(-c4ccc(F)cc4)no3)N(C)C2)cc1 the results were GPT2 inh inactive, FLuc inh inconclusive, NIH3T3 tox inconclusive, NPR1 antag inactive and HEK293 tox inactive.
O=C(NCc1ccccc1Cl)C1CCN(C(=O)c2ccc(-c3cccs3)cc2)CC1 was read as NIH3T3 tox 39.8µM and HEK293 tox inconclusive.
`Cc1cn2nc(C(=O)NCc3ccc(C(C)C)cc3)cc2c(=O)[nH]1` gave GPT2 inh inactive, FLuc inh 14µM, NIH3T3 tox inactive, NPR1 antag inactive and HEK293 tox inconclusive.
For O=C1CCC2(CCCO2)CCN1Cc1ccc(OC(F)(F)F)cc1 (configuration not stated) the results were GPT2 inh inactive, FLuc inh inactive, NIH3T3 tox inactive, NPR1 antag inactive and HEK293 tox inconclusive.
Screening COc1cccc(CC(=O)N2CCCn3nc(C)c(-c4ccccc4C(C)C)c32)c1 returned GPT2 inh inactive, FLuc inh inactive, NIH3T3 tox inconclusive, NPR1 antag inconclusive and HEK293 tox inconclusive.
CN(C)c1cccc(C(=O)N2CCCN(c3cc(-c4ccc(F)cc4)[nH]n3)CC2)c1 was read as GPT2 inh inactive, FLuc inh 22µM, NIH3T3 tox inactive, NPR1 antag inactive and HEK293 tox inconclusive.
`Nc1ncccc1CN1CC(COc2ccccc2)C2(C1)CN(c1ccccc1)C2` (configuration not stated) gave GPT2 inh inactive, FLuc inh inactive, NIH3T3 tox 40µM, NPR1 antag inactive and HEK293 tox 35µM.
CCOc1cc(C(=O)NC2CCN(c3cc(-c4ccc(F)cc4)[nH]n3)CC2)cc(OCC)c1OCC was read as GPT2 inh inactive, FLuc inh inactive, NIH3T3 tox inconclusive, NPR1 antag inactive and HEK293 tox inconclusive.
For COc1ccc(CNC(=O)N2CCCC(Cc3noc(-c4ccncc4)n3)C2)cc1 (configuration not stated) the results were GPT2 inh inactive, FLuc inh inactive, NIH3T3 tox inactive, NPR1 antag inactive and HEK293 tox inconclusive.
`COCCCNC(=O)C1CCCN1Cc1cccc(-c2cccc(OC)c2)c1` (configuration not stated) gave GPT2 inh inactive, NIH3T3 tox inconclusive and HEK293 tox inconclusive.
Screening O=C(c1ccc(Cl)cc1)N1CC2(CCN(Cc3ccc(Cl)cc3)C2)Cc2ccccc21 (configuration not stated) returned GPT2 inh inactive, NIH3T3 tox inconclusive and HEK293 tox inconclusive.
COc1ccc(CCNC(=O)CC(c2ccccc2OC)c2c[nH]c3ccccc23)cc1OC (configuration not stated) was read as GPT2 inh inactive, FLuc inh inactive, NIH3T3 tox inconclusive, NPR1 antag inactive and HEK293 tox inconclusive.
For Cc1nn(-c2ccccc2)c2c1C(C1CC1)N(C1CCN(Cc3cccs3)CC1)C2=O (configuration not stated) the results were NIH3T3 tox inactive and HEK293 tox inconclusive.
CS(=O)(=O)N1CC(n2cc(C(=O)NCC3CC3)nn2)C1 was read as GPT2 inh inactive, FLuc inh inactive, NIH3T3 tox inactive, NPR1 antag inactive and HEK293 tox inactive.
`COCCn1ncc(N2CCCC(CC(=O)Nc3ccc(Cl)cc3)C2)cc1=O` (configuration not stated) gave GPT2 inh inactive, FLuc inh inactive, NIH3T3 tox 32µM, NPR1 antag inactive and HEK293 tox inconclusive.
Screening COc1ccc(C(=O)N2CCCC3(C2)C(=NC2CCCCC2)NC(=O)N3c2cc(F)cc(F)c2)cc1 (configuration not stated) returned GPT2 inh inactive, NIH3T3 tox inactive and HEK293 tox inactive.
For OCc1ccc(CN2Cc3[nH]cnc3C[C@H]2c2nc(-c3ccc4ccccc4c3)no2)o1 the results were GPT2 inh inactive, FLuc inh inconclusive, NIH3T3 tox 79.4µM, NPR1 antag inactive and HEK293 tox 79.4µM.
Screening CC1CCCCN1CCCNC(=O)c1cc2c(s1)CN(C1CCCC1)C2 (configuration not stated) returned GPT2 inh inactive, FLuc inh inconclusive, NIH3T3 tox inconclusive, NPR1 antag inactive and HEK293 tox 79µM.
